# Assay results published in PubChem BioAssay (NCATS).
# Inconclusive results are not listed. Where a call stands in place of a potency, no number is given. Values without a mark were called inactive. Active and inactive are the calls of the source. Calls come from the whole dose curve; as a rule, active = well fitted curve in the direction sought with a large enough effect; inconclusive = small, poorly fitted or top-dose-only effect, or another doubt; inactive = no such curve, though single readings can be large; an effect the other way counts as inactive or inconclusive.
# Tests used:
# CRL-7250 [1] = test: Cytotoxic Profiling of Annotated Libraries Using Quantitative High-Throughput Screening (AID 1296008); details: Five cell lines viability, CellTiter-Glo ATP luminescence, 48-72 h; max response: stronger effect = lower value; note: nearly all actives have a fitted effect of over 60% in size
# In short: (§1)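 Cytotoxicity was measured as CellTiter-Glo ATP luminescence, read after 10 min at room temperature. Compound treatment of the cells lasted 48 or 72 hr at 37 degrees Celsius in a qHTS format.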
# HEK293 = test: as above; details: Five cell lines viability, CellTiter-Glo ATP luminescence, 48-72 h; max response: stronger effect = lower value
# In short: as §1
# HaCat [2] = test: as above; details: Five cell lines viability, CellTiter-Glo ATP luminescence, 48-72 h; max response: stronger effect = lower value
# In short: as §1
# NIH3T3 [3] = test: as above; details: Five cell lines viability, CellTiter-Glo ATP luminescence, 48-72 h; max response: stronger effect = lower value
# In short: as §1
# HACAT [4] = test: qHTS assay to identify novel small-molecules to repurpose for Merkel cell carcinoma treatment (AID 1296009); details: MCC and control cell lines, CellTiter-Glo viability, 72 h; at 44.8 µM (top of the series) unless noted; note: nearly all actives have a fitted effect of over 60% in size
# In short: (§2)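 Cell viability, measured as CellTiter-Glo luminescence, was normalized between DMSO and no-cell wells. The cells had been exposed to 8- or 11-point compound dilutions for 72 hr at 37 degree celsius.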
# MCC-13 = test: as above; details: MCC and control cell lines, CellTiter-Glo viability, 72 h; series mostly up to 46 µM
# In short: as §2
# MCC-26 = test: as above; details: MCC and control cell lines, CellTiter-Glo viability, 72 h; series mostly up to 46 µM
# In short: as §2
# MKL-1 = test: as above; details: MCC and control cell lines, CellTiter-Glo viability, 72 h; series mostly up to 46 µM
# In short: as §2
# MKL-2 = test: as above; details: MCC and control cell lines, CellTiter-Glo viability, 72 h; series mostly up to 46 µM
# In short: as §2
# UISO = test: as above; details: MCC and control cell lines, CellTiter-Glo viability, 72 h; series mostly up to 46 µM
# In short: as §2
# WaGa = test: as above; details: MCC and control cell lines, CellTiter-Glo viability, 72 h; series mostly up to 46 µM
# In short: as §2
# C33A = test: Primary qHTS to identify gynecologic anti-cancer compounds using libraries of approved drugs and bioactive compounds (AID 1345084); details: Gynecologic cancer cell panel viability, ATPlite luminescence, 48 h; series mostly up to 57.5 µM; note: nearly all actives have a fitted effect of over 55% in size
# In short: (§3)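 Luminescence from the ATPlite ATP-monitoring reagent indicates viable cell number; lower signal means cytotoxicity. Cells received compound 16 h after seeding and were exposed for 48 h across five concentrations.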
# CAOV3 = test: as above; details: Gynecologic cancer cell panel viability, ATPlite luminescence, 48 h; series mostly up to 57.5 µM
# In short: as §3
# CASKI = test: as above; details: Gynecologic cancer cell panel viability, ATPlite luminescence, 48 h; series mostly up to 57.5 µM
# In short: as §3
# TAB165 = test: qHTS profiling for inhibitors of Plasmodium falciparum proliferation (AID 504749); note: nearly all actives have a fitted effect of over 60% in size; details: P. falciparum in erythrocytes, SYBR Green DNA, 72 h; series mostly up to 28.7 µM
# In short: (§4)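 SYBR Green fluorescence of parasite DNA, read after lysis and overnight dark incubation, measured growth over 72 h in erythrocyte culture at 0.3% parasitemia and 2.5% hematocrit. Data normalised to DMSO and 0.29 uM artemisinin, with plate-drift correction.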
# W2 = test: as above; details: P. falciparum in erythrocytes, SYBR Green DNA, 72 h; series mostly up to 28.7 µM
# In short: as §4
# KB-3-1 = test: Cytotoxic Profiling of Annotated Libraries Using Quantitative High-Throughput Screening (AID 1296008); details: Five cell lines viability, CellTiter-Glo ATP luminescence, 48-72 h; max response: stronger effect = lower value; note: nearly all actives have a fitted effect of over 60% in size
# In short: as §1
# CRL-7250 [5] = test: qHTS assay to identify novel small-molecules to repurpose for Merkel cell carcinoma treatment (AID 1296009); details: MCC and control cell lines, CellTiter-Glo viability, 72 h; at 44.8 µM (top of the series) unless noted; note: nearly all actives have a fitted effect of over 60% in size
# In short: as §2
# NIH3T3 [6] = test: as above; details: MCC and control cell lines, CellTiter-Glo viability, 72 h; at 44.8 µM (top of the series) unless noted
# In short: as §2
# Potency is the fitted concentration of half-maximal effect.
structure (smiles),measurement,setting,value
CCCOC(=O)c1cncn1C(C)c1ccccc1 (stereo not drawn),max response,CRL-7250 [1],-1.16%
same,max response,HEK293,1.16%
same,outcome,HaCat [2],inactive
same,max response,NIH3T3 [3],3.77%
same,outcome,HACAT [4],inactive
same,outcome,MCC-13,inactive
same,Potency,MCC-26,inactive
same,Potency,MKL-1,inactive
same,Potency,MKL-2,inactive
same,Potency,UISO,inactive
same,Potency,WaGa,inactive
same,Potency,C33A,inactive
same,outcome,CAOV3,inactive
same,outcome,CASKI,inactive
O=C1CN=C(c2ccccc2)c2cc([N+](=O)[O-])ccc2N1,Potency,TAB165,inactive
same,Potency,W2,inactive
same,max response,HEK293,-13.4%
same,outcome,HaCat [2],inactive
same,max response,KB-3-1,3.93%
same,max response,NIH3T3 [3],-0.271%
same,outcome,HACAT [4],inactive
same,outcome,MCC-13,inactive
same,Potency,MKL-1,inactive
same,Potency,MKL-2,inactive
same,Potency,UISO,inactive
same,Potency,WaGa,inactive
same,Potency,C33A,inactive
same,outcome,CAOV3,inactive
same,outcome,CASKI,inactive
CC(Cc1ccccc1)NCCn1cnc2c1c(=O)n(C)c(=O)n2C (stereo not drawn),max response,CRL-7250 [1],2.38%
same,outcome,HaCat [2],inactive
same,max response,KB-3-1,0.853%
same,max response,NIH3T3 [3],-0.181%
same,outcome,HACAT [4],inactive [at 92 µM]
same,outcome,MCC-13,inactive
same,Potency,MKL-1,inactive
same,Potency,MKL-2,inactive
same,Potency,UISO,inactive
same,Potency,WaGa,inactive
same,Potency,C33A,inactive
same,outcome,CASKI,inactive
Nc1nc(N)nc(NC2CC2)n1,Potency,TAB165,inactive
same,Potency,W2,inactive
same,max response,CRL-7250 [1],-14.4%
same,max response,HEK293,-46.2%
same,max response,KB-3-1,8.79%
same,max response,NIH3T3 [3],-2.48%
same,outcome,MCC-13,inactive
same,Potency,MCC-26,inactive
same,Potency,MKL-1,inactive
same,Potency,MKL-2,inactive
same,Potency,UISO,inactive
same,Potency,WaGa,inactive
same,Potency,C33A,inactive
same,outcome,CASKI,inactive
COc1cccc2c1C(=O)c1c(O)c3c(c(O)c1C2=O)C[C@@](O)(C(=O)CO)CC3OC1CC(N2CCOC(OC)C2)C(O)C(C)O1 (stereo partly drawn),Potency,CRL-7250 [1],16.8 nM (active)
same,Potency,HEK293,0.0119 µM (active)
same,Potency,HaCat [2],21.1 nM (active)
same,Potency,NIH3T3 [3],6.7 nM (active)
same,Potency,UISO,18.8 nM (active)
same,Potency,WaGa,0.0237 µM (active)
same,Potency,C33A,282 nM (active)
COc1cccc([C@@]2(O)CCCC[C@@H]2CN(C)C)c1,outcome,CRL-7250 [1],inactive
same,max response,HEK293,-4.04%
same,max response,KB-3-1,0.535%
same,outcome,NIH3T3 [3],inactive
same,outcome,CRL-7250 [5],inactive
same,outcome,MCC-13,inactive
same,Potency,MCC-26,inactive
same,Potency,MKL-1,inactive
same,Potency,MKL-2,inactive
same,outcome,NIH3T3 [6],inactive
same,Potency,UISO,inactive
same,Potency,WaGa,inactive
same,Potency,C33A,inactive
same,outcome,CAOV3,inactive
same,outcome,CASKI,inactive
CCC(CC)(CNC(=O)CCCO)c1cccc(OC)c1,max response,CRL-7250 [1],0.244%
same,max response,HEK293,-5.56%
same,max response,HaCat [2],-1.8%
same,outcome,NIH3T3 [3],inactive
same,outcome,MCC-13,inactive
same,Potency,MCC-26,inactive
same,Potency,MKL-1,inactive
same,Potency,MKL-2,inactive
same,outcome,NIH3T3 [6],inactive
same,Potency,UISO,inactive
same,Potency,WaGa,inactive
same,Potency,C33A,inactive
same,outcome,CAOV3,inactive
same,outcome,CASKI,inactive
C[C@]12CC[C@H]3[C@@H](CCC4=CC(=O)CC[C@@H]43)[C@@H]1CC[C@@H]2OC(=O)CCC1CCCCC1,outcome,CRL-7250 [1],inactive
same,max response,HaCat [2],2.69%
same,outcome,NIH3T3 [3],inactive
same,outcome,CRL-7250 [5],inactive
same,outcome,MCC-13,inactive
same,Potency,MCC-26,inactive
same,Potency,MKL-1,inactive
same,outcome,NIH3T3 [6],inactive
same,Potency,WaGa,18.8 µM (active)
same,Potency,C33A,inactive
same,outcome,CAOV3,inactive
same,outcome,CASKI,inactive
O=[N+]([O-])O[C@H]1CO[C@H]2[C@@H]1OC[C@H]2O[N+](=O)[O-],max response,CRL-7250 [1],-11.3%
same,max response,HEK293,1.42%
same,max response,NIH3T3 [3],-0.157%
same,outcome,MCC-13,inactive
same,Potency,MCC-26,inactive
same,Potency,MKL-1,inactive
same,Potency,MKL-2,inactive
same,Potency,UISO,inactive
same,Potency,WaGa,inactive
same,Potency,C33A,inactive
same,outcome,CAOV3,inactive
same,outcome,CASKI,inactive
CCOP(=S)(OCC)Oc1ccc2c(C)c(Cl)c(=O)oc2c1,Potency,W2,6.75 µM (active)
same,max response,CRL-7250 [1],-4.21%
same,max response,HaCat [2],0.247%
same,max response,KB-3-1,-7.69%
same,max response,NIH3T3 [3],-7.51%
same,outcome,MCC-13,inactive
same,Potency,MKL-1,inactive
same,Potency,UISO,inactive
same,Potency,C33A,inactive
same,outcome,CASKI,inactive
c1ccc(N2CCNCC2)cc1,max response,CRL-7250 [1],4.63%
same,max response,HEK293,-4.08%
same,outcome,HaCat [2],inactive
same,outcome,NIH3T3 [3],inactive
same,outcome,HACAT [4],inactive
same,outcome,MCC-13,inactive
same,Potency,MCC-26,inactive
same,Potency,MKL-1,inactive
same,Potency,MKL-2,inactive
same,outcome,NIH3T3 [6],inactive
same,Potency,UISO,inactive
same,Potency,WaGa,inactive
same,Potency,C33A,inactive
same,outcome,CAOV3,inactive
same,outcome,CASKI,inactive
COC(=O)C(c1ccccc1)C1CCCCN1 (stereo not drawn),Potency,TAB165,inactive
same,Potency,W2,4.26 µM (active)
same,max response,KB-3-1,5.58%
COc1ccc(C2CNC(=O)C2)cc1OC1CCCC1 (stereo not drawn),outcome,CRL-7250 [5],inactive
COc1cccc(C(=O)CCN[C@@H](C)[C@H](O)c2ccccc2)c1,outcome,HaCat [2],inactive
same,max response,KB-3-1,25.7%
same,max response,NIH3T3 [3],-18.8%
same,outcome,HACAT [4],inactive
same,outcome,MCC-13,inactive
same,Potency,MCC-26,inactive
same,Potency,MKL-2,15 µM (active)
same,Potency,C33A,inactive
same,outcome,CAOV3,inactive
same,outcome,CASKI,inactive
Cc1nnc2n1-c1ccc(Cl)cc1C(c1ccccc1)=NC2,Potency,TAB165,inactive
same,Potency,W2,4.78 µM (active)
same,max response,KB-3-1,-2.21%
O=c1oc2ccccc2c(O)c1Cc1c(O)c2ccccc2oc1=O,Potency,TAB165,inactive
same,Potency,W2,inactive
same,outcome,HaCat [2],inactive
same,outcome,NIH3T3 [3],inactive
same,outcome,HACAT [4],inactive
same,outcome,MCC-13,inactive
same,Potency,MCC-26,inactive
same,Potency,MKL-1,inactive
same,Potency,MKL-2,inactive
same,outcome,NIH3T3 [6],inactive
same,Potency,UISO,inactive
same,Potency,WaGa,inactive
same,Potency,C33A,inactive
same,outcome,CAOV3,inactive
same,outcome,CASKI,inactive
CC(C)c1c(CN(C)C(C)Cc2ccccc2)n(C)n(-c2ccccc2)c1=O (stereo not drawn),Potency,HEK293,8.41 µM (active)
same,max response,KB-3-1,1.6%
same,max response,NIH3T3 [3],4.46%
same,outcome,MCC-13,inactive
same,Potency,MCC-26,inactive
same,Potency,MKL-1,inactive
same,Potency,MKL-2,inactive
same,Potency,UISO,inactive
same,Potency,WaGa,inactive
same,Potency,C33A,inactive
same,outcome,CASKI,inactive
CC(C)(C)C(=O)Oc1ccc(S(=O)(=O)Nc2ccccc2C(=O)NCC(=O)O)cc1,outcome,CRL-7250 [5],inactive
COc1ccc(C(=O)NCc2ccc(OCCN(C)C)cc2)cc1OC,outcome,CRL-7250 [5],inactive
Cc1c(N(C)CS(=O)(=O)O)c(=O)n(-c2ccccc2)n1C,outcome,CRL-7250 [5],inactive
COc1ccc2c(c1)C13CCCC[C@@H]1C(C2)N(C)CC3 (stereo partly drawn),Potency,W2,1.2 µM (active)
same,max response,KB-3-1,18.3%
